Inconclusive results are not listed. Active and inactive are the calls of the source. Calls follow the shape of the full dose curve.
Test: qHTS Assay for Lipid Storage Modulators (AID 1519); as to activity change, negative = inhibition: % is scaled to controls: 0 for no effect and ±100 for the full control effect
Details: Drosophila S3 cells, BODIPY lipid droplet/cell ratio, laser cytometry, cells loaded with oleic acid; for activity change, negative = inhibition: at 57.5 µM (top of the series)
Excerpt: NIH Molecular Libraries Probe Production Centers Network [MLPCN]
NIH Chemical Genomics Center [NCGC]
Assay Submitter (PI): Beller, Mathias; Max-Planck-Institut fur Biophysikalische Chemie
NCGC Assay Overview: Storing lipids as a reservoir for energy or the anabolism of elementary metabolites is a common feature of probably all cells and is conserved from bacteria to humans. The universal cellular lipid storage organelle is the so-called lipid storage droplet (LD). Although ubiquitous, LDs share a simple structure composed of a hydrophobic core that harbors the storage lipids, which is shielded by a droplet-specific phospholipid monolayer to which proteins are attached. The current model of LD biogenesis involves an incorporation of the lipid core into the membrane leaflets of the endoplasmic reticulum (ER) followed by a subsequent budding-like maturation of a LD, which ultimately pinches off. Once released, LD volume can increase by localized lipogenesis or fusion of existing droplets. Storage lipids are re-mobilized enzymatically by lipase activity. Lipase regulation in the adipocyte is heavily studied and involves multiple components including catecholamine signaling, the LD-associated proteins Perilipin and comparative gene identification-58 (CGI-58) and at least two lipases named hormone sensitive lipase (HSL) and adipocyte triglyceride lipase (ATGL). LD regulation outside of the adipocyte is poorly understood and only few components are known. However, there is an urgent need to learn more about ectopic fat depots as mislocalized storage of lipids, for example in the liver or muscle, is an eminent health problem associated with insulin resistance or the metabolic syndrome. We developed a laser-scanning cytometer assay to enable 1,536-well screening and combined the results of the small molecules screen with an RNAi database based on lipid storage.
NCGC Assay Protocol Summary:
We dispensed 4 uL of cells at 1.25 x 10^6 cells/mL into LoBase Aurora COC 1,536-well plates (black walled, clear bottom) with a bottle-valve solenoid-based dispenser (Aurora) to obtain 5,000 cells/well. Triacsin C (Sigma-Aldrich T-4540), an inhibitor of long-chain fatty acyl CoA synthetase that blocks synthesis of triglycerides, was used as a positive control for lipid under-storage. A total of 23 nL of compound solution of different concentrations were transferred to the assay plates using a Kalypsys pin tool equipped with a 1,536-pin array containing 10-nL slotted pins (FP1S10, 0.457-mm diameter, 50.8 mm long; V&P Scientific). One microliter of oleic acid (400 uM) was added, and the plate was lidded with stainless steel rubber gasket lined lids containing pinholes. […] Fluorescence was detected by excitation of the fluorophores with a 488-nm laser on an Acumen Explorer (TTP Lab Tech). The total intensity in channel 1 (500-530 nm) reflected lipid droplet accumulation. […] The ratio of the total intensity in PMT channel 1 over total intensity of channel 3 was also calculated. Percent activity was computed relative to an internal control (100% inhibited lipid droplet deposition due to the presence of 20 uM Triacsin C), which was added to 32 wells/plate.

[1] = measured here: cell count channel max response
[2] = measured here: lipid channel max response

Compound | activity change, negative = inhibition | max response [1] [%] | max response [2] [%]
COCCn1c(=O)cnc2cnc(Nc3cccc(OC)c3)nc21 | -15.5% (inactive) | -13.4 | -29.7
COc1ccccc1-c1nccc(NCc2cnc(C)cn2)n1 | 11.7% (inactive) | 16.8 | 27.7
CN(C)c1ncnc2ccc(-c3ccccc3C#N)cc12 | 8.38% (inactive) | 15.4 | 23.3
CN(Cc1ccco1)c1ncncc1-c1ccoc1 | 6.13% (inactive) | 22.8 | 28.4
COc1ccc(C(=O)N2CCC[C@@]3(CCN(Cc4ccc(C#N)cc4)C3)C2)cc1 | 3.64% (inactive) | 10.2 | 17.8
CN(C)Cc1ccccc1-c1cncnc1Nc1ccncc1 | 4.9% (inactive) | 13.6 | 17.6
O=c1c(-c2ccc(Cl)cc2)nc2cnc(N3CCNCC3)nc2n1Cc1cccs1 | 0.33% (inactive) | -11.5 | -12.6
c1cncc(CNc2nc(-c3ccoc3)nc3ccccc23)c1 | 12.2% (inactive) | 2.22 | 16.5
COc1ccc(CNc2ncnc3ccc(-c4cccnc4)cc23)c(OC)c1 | -5.09% (inactive) | -15.1 | -21.1
Cc1noc(C)c1C(=O)N1CCC2(CCCN(C(=O)Nc3cccc(F)c3)C2)CC1 | 5.45% (inactive) | 9.33 | 19.9
Cc1nc2cnc(N3CCN(C)CC3)nc2n(Cc2cccs2)c1=O | 5.56% (inactive) | 14 | 22.2
CCNc1ncc2nc(C)c(=O)n(CCC#N)c2n1 | 3.22% (inactive) | -0.74 | 2.02
CS(=O)(=O)N1CCC2(CCCN(c3ccncc3)C2)CC1 | 4.5% (inactive) | 17.1 | 26.8
FC(F)(F)c1ccccc1-c1nccc(N2CCNCC2)n1 | 4.7% (inactive) | 10.7 | 12.2

Source: PubChem BioAssay (NCATS)
